# Measured values published in PubChem BioAssay AID686964 (The Scripps Research Institute Molecular Screening Center, 2013).
# Hit rate of the full screen: of about 370,000 compounds, about 1,100 (0.3%) were called active. Cut-off read from the data, not from the text of the source: active = inhibition above about 13%; inactive = the rest. Shown is part of a subset that was picked to be rich in actives.
# Target: Methyl-CpG-binding domain protein 2 (Homo sapiens) (UniProt Q9UBB5)
# Assay: MBD2-DBD methyl-oligonucleotide interaction blockers – biochemical, TR-FRET, DNA-binding domain, human, primary screen (AID 686964)
# Conditions: MBD2 binding to methylated oligonucleotide, at 4.4 µM, hits give high values
# Chain of Methyl-CpG-binding domain protein 2 (Homo sapiens) (Q9UBB5 whole entry, looked up, the tested form may be a part): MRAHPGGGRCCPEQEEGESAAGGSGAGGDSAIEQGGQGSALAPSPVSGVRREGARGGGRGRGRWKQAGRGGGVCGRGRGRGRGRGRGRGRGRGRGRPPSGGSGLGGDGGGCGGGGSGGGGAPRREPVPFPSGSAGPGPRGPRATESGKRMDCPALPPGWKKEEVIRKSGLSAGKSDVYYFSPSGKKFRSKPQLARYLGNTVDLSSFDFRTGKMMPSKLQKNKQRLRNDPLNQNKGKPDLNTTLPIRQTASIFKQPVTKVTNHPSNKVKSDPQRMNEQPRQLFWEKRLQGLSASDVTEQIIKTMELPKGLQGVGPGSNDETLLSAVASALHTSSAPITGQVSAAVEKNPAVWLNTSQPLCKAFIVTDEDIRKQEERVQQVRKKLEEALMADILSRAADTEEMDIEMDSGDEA
row,SMILES,inhibition
1,CC(=O)c1ccc(OCC(=O)N(C)C2CCS(=O)(=O)C2)cc1 (stereo not given),1.21% (inactive)
2,C=CC1=C(C(=O)O)N2C(=O)[C@@H](NC(=O)/C(=N\OCC(=O)O)c3csc(N)n3)[C@H]2SC1,52.4% (active)
3,CCN(CC)CCOc1ccc2c(c1)C(=NNC(=O)c1ccccn1)c1cc(OCCN(CC)CC)ccc1-2,109% (active)
4,COc1ccccc1C(=O)Nn1cnnc1,3.63% (inactive)
5,O=C1CC(c2ccc3c(c2)OCO3)N=C2N(CC3CC3)C/C(=C/c3ccccc3)N12 (stereo not given),-1.23% (inactive)
6,CCOc1cc(NC(=O)c2ccccc2C(=O)O)c(OCC)cc1NC(=O)c1ccccc1F,0.6% (inactive)
7,CCc1ccccc1NC(=O)CN(c1ccc(OC)cc1OC)S(=O)(=O)c1ccccc1[N+](=O)[O-],2.54% (inactive)
8,Cc1ccc(C(=O)NNC(=O)c2ccncc2)cc1S(=O)(=O)N1CCCCC1,-3.54% (inactive)
9,CN1[C@H](Cc2ccccc2)COc2cccc(N3CCSCC3)c2S1(=O)=O,3.96% (inactive)
10,CCOC(=O)C1CCN(C(=O)C(C)(C)NC(=O)Nc2ccc(F)c(F)c2)CC1,-0.53% (inactive)
11,C/C=C/c1ccc(OCCCCN2CCC(C)CC2)c(OC)c1,-2.18% (inactive)
12,COc1ccc(-c2ccc(CCC(=O)O)n2NC(=O)c2ccc(C(C)(C)C)cc2)cc1,-1.3% (inactive)
13,COC(=O)c1cn(C)c2ccc(S(=O)(=O)N3CC(C)CC(C)C3)cc2c1=O (stereo not given),21.1% (active)
14,CO/N=C/CC(=O)c1ccc(OC)cc1,-0.8% (inactive)
15,COc1ccc(CCNC(=O)CN(c2ccccc2)S(=O)(=O)c2ccccc2)cc1,2% (inactive)
16,Brc1ccc(-c2n(-c3ccccn3)c3ccccc3[n+]2-c2ccccn2)cc1,27.6% (active)
17,COC(=O)C[C@H]1CC[C@H]2[C@H](COc3ccc(NC(=O)C4CC4)cc3C(=O)N2C)O1,-4.11% (inactive)
18,C=CCN1C(=O)[C@@H](CC(=O)N2CCN(C(=O)c3ccco3)CC2)[C@]2(C(=O)OC)CCCCC=C12,3.2% (inactive)
19,COC(=O)c1cccc(C(=O)N2CCCC(Nc3ccc4c(c3)OCCO4)C2)c1 (stereo not given),4.97% (inactive)
20,Cc1ccc(OCc2nnc(SC/C=C/c3ccccc3)n2Cc2ccco2)cc1,-3.87% (inactive)
21,CCOC(=O)NC(C(F)(F)F)(C(F)(F)F)P(=O)(c1ccccc1)c1ccccc1,-1.87% (inactive)
22,C=CCN(C(=O)[C@@H](CCCC)[C@@H](O)c1ccc(Cl)cc1)c1ccccc1,15.9% (active)
23,Cc1ccccc1NC(=O)c1ccc(COc2ccc3c(C)cc(=O)oc3c2)cc1,5.18% (inactive)
24,CCOc1ncccc1C(=O)Nc1ccc(S(=O)(=O)Nc2nc(C)cc(C)n2)cc1,-2.5% (inactive)
25,CCCCC(=O)N[C@@H]1CC[C@@]23CCCN2C(=O)CCC[C@H]3[C@H]1C,-0.72% (inactive)
26,COCCNC(=O)c1cc2c(Br)ccc(Br)c2nc1N,1.97% (inactive)
27,COC(=O)CN1C(=O)N/C(=C/c2ccc(OC)c(C)c2OC)C1=O,-3.97% (inactive)
28,CCC(=O)Nc1ccc2c(c1)C(=O)N(C)[C@@H]1CC[C@@H](CC(=O)NCCc3ccccc3)O[C@H]1CO2,-1.77% (inactive)
29,CCOC(=O)N1CCN(C(=O)C[C@H]2C[C@@]3(C(=O)OC)C(=C[C@H](C4CCCC4)O[C@@H]3C)N(Cc3ccccc3)C2=O)CC1,-8.2% (inactive)
30,CN(C(=O)COC(=O)c1cc(-c2ccco2)nc2ccccc12)C1CCS(=O)(=O)C1 (stereo not given),17.8% (active)
